Measured values published in PubChem BioAssay (Tox21).
Results filed as inconclusive are left out. The source made the active and inactive calls. Unless noted, calls come from the whole dose curve; as a rule, active = well fitted curve in the direction sought with a large enough effect in the repeat runs; inconclusive = weak or mixed curves; inactive = no such curve, though single readings can be large; an effect the other way counts as inactive or inconclusive.

Experiments:
[1] = qHTS assay for small molecules that induce genotoxicity in human embryonic kidney cells expressing luciferase-tagged ATAD5 (AID 651632); note: nearly all actives have a fitted effect of over 15% in size
Outline: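 ATAD5-luc HEK293T, 2,000 cells/well; cpd or DMSO pin-transferred; 16 hr, 37C/5% CO2; Amplite 30 min RT; luminescence.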

[2] = qHTS assay for small molecules that induce genotoxicity in human embryonic kidney cells expressing luciferase-tagged ATAD5 - cell viability (AID 651634; calls by dose curve; note: nearly all actives have a fitted effect of over 25% in size)
Outline: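 Fluorescence from CellTiter-Fluor, reporting protease activity within live cells, served as the viability read-out. HEK293T cells carrying luciferase-tagged ATAD5 had been treated with compound for 15.5 hr at 37C.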

[3] = qHTS assay for small molecule disruptors of the mitochondrial membrane potential - cell viability (AID 720634; calls by dose curve;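 note: human HepG2 liver cancer cells; series mostly up to about 83 µM; nearly all actives have a fitted effect of over 20% in size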)
Outline: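 Cells: HepG2, 2,000/well, attached overnight. Compound 1 hr, 37 C/5% CO2. +m-MPI dye, +CellTiter-Glo 30 min RT. Readout: luminescence (ATP).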

[4] = qHTS assay for small molecule disruptors of the mitochondrial membrane potential (AID 720635); note: potency is the fitted concentration of half-maximal effect
Outline: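 HepG2 cells exposed to compound 1 hr at 37C, then Mito-MPS dye 30 min. Ratio read of aggregate (540/590 nm) versus monomer (490/535 nm) fluorescence.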

[5] = qHTS assay to test for compound auto fluorescence at 590 nm (red) in HepG2 cells (AID 720674)
Outline: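 Fluorescence at 590 nm emission following 540 nm excitation was recorded from HepG2 wells one hour after compound transfer, with DMSO-only wells as vehicle and Rose Bengal sodium equivalency as the scale.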

[6] = qHTS assay to test for compound auto fluorescence at 535 nm (green) in HepG2 cells (AID 720675)
[7] = qHTS assay to test for compound auto fluorescence at 460 nm (blue) in HEK293 cells (AID 720678)
Outline: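 Triamterene serves as the blue fluorophore standard. Compound signal at 405/460 nm is read in HEK293 wells (2,000 cells, 10% dialyzed FBS) after overnight treatment at 37C.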

[8] = qHTS assay to test for compound auto fluorescence at 590 nm (red) in HEK293 cells (AID 720679)
Outline: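 We plated HEK293 cells in 10% dialyzed FBS medium, let them adhere for 4-5 hr, then added 23 nL compound. Overnight at 37C and 5% CO2 preceded fluorescence measurement at 540/590nm.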

[9] = qHTS assay to test for compound auto fluorescence at 535 nm (green) in HEK293 cells (AID 720680)
[10] = qHTS assay to test for compound auto fluorescence at 535 nm (green) in HEK293 cell free culture (AID 720682)
Outline: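 Intrinsic compound fluorescence is measured in culture medium containing 10% FBS, with excitation at 485 nm and detection at 535 nm, referenced to fluorescein.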

[11] = qHTS assay to test for compound auto fluorescence at 590 nm (red) in HEK293 cell free culture (AID 720683)
Outline: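 Cell-free wells of DMEM with 10% FBS received compound, and intrinsic fluorescence was read at excitation/emission 540/590 nm. Values expressed as equivalence to Rose Bengal sodium.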

[12] = qHTS assay to test for compound auto fluorescence at 590 nm (red) in HepG2 cell free culture (AID 720684)
Outline: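 Compounds are added to culture medium (MEM, 10% FBS) lacking cells, then fluorescence is read at excitation 540 nm, emission 590 nm, with Rose Bengal sodium as the equivalency standard.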

[13] = qHTS assay to test for compound auto fluorescence at 460 nm (blue) in HepG2 cell free culture (AID 720685)
Outline: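 Compound (23 nL) or DMSO pinned into cell-free MEM with 10% FBS; blue fluorescence read at 405/460 nm excitation/emission, expressed as auto-fluorescence equivalency to triamterene.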

[14] = qHTS assay to test for compound auto fluorescence at 535 nm (green) in HepG2 cell free culture (AID 720686)
[15] = qHTS assay to test for compound auto fluorescence at 460 nm (blue) in HepG2 cells (AID 720687)
Outline: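 HepG2 cells in MEM with 10% FBS, attached overnight at 37 C, were exposed to compound or DMSO for 1 hr at 37 C, 5% CO2. Blue fluorescence was read at 405/460 nm, with triamterene as reference fluorophore.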

[16] = molecular target: Glucocorticoid receptor (Homo sapiens) (UniProt P04150); assay: qHTS assay to identify small molecule agonists of the glucocorticoid receptor (GR) signaling pathway (AID 720691; active = well fitted activation curve with a large enough effect in the signal ratio in the repeat runs, not every such curve was filed as active; the % refers to the signal ratio)
Outline: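 Fluorescence intensity from LiveBLAzer B/G FRET substrate (2 h, room temperature) reports beta-lactamase expression driven by the glucocorticoid response element in GR-bla HeLa cells after 18 h compound exposure at 37 C.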

[17] = molecular target: Glucocorticoid receptor (Homo sapiens) (UniProt P04150); assay: qHTS assay to identify small molecule antagonists of the glucocorticoid receptor (GR) signaling pathway (AID 720692; active = well fitted inhibition curve with a large enough effect in the signal ratio in the repeat runs, not every such curve was filed as active; the % refers to the signal ratio)
Outline: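 HeLa GR-bla cells; cmpd + dex 5 nM final, 18 h 37 C; LiveBLAzer B/G FRET substrate 2 h RT; fluorescence intensity read. Antagonist mode, qHTS.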

[18] = qHTS assay to test for compound auto fluorescence at 460 nm (blue) in HEK293 cell free culture (AID 720681)
Outline: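 Compounds were added to cell-free DMEM with 10% FBS and fluorescence read directly. The blue channel used 405 nm excitation and 460 nm emission, with triamterene as the reference fluorophore.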

[19] = qHTS assay for small molecule agonists of the p53 signaling pathway - cell viability (AID 651633; calls by dose curve;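 note: p53RE-bla HCT reporter cells with a stable beta-lactamase p53 reporter; series mostly up to about 83 µM; nearly all actives have a fitted effect of over 30% in size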)
Outline: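 p53RE-bla cells were treated with compound for 16 hours at 37 C. Cytotoxicity was then measured as CellTiter-Glo luminescence after 30 min at room temperature.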
% is set by controls: 0 for no effect and ±100 for the full control effect.

Sequence of Glucocorticoid receptor (Homo sapiens) (P04150 whole entry, looked up): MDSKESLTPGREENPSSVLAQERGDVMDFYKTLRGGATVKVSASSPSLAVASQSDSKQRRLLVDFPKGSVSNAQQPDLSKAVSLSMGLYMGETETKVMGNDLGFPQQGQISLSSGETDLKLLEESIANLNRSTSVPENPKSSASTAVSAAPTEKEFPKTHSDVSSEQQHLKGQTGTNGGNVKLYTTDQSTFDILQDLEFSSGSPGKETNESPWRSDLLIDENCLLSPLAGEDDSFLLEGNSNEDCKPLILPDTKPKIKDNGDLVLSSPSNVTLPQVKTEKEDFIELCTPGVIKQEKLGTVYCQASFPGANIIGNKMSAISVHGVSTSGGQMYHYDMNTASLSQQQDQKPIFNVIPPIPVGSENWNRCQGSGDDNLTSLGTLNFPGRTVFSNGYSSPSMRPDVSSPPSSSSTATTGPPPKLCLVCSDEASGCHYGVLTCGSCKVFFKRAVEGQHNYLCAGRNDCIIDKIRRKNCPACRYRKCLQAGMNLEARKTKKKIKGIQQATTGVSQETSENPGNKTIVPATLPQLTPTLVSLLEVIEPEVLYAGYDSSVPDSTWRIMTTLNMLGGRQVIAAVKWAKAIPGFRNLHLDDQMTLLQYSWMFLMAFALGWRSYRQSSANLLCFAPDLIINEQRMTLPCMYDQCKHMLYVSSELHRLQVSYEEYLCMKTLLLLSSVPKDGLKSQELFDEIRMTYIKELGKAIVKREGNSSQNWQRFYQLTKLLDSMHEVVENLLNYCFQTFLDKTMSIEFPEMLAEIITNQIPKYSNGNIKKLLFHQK

Cc1ccc(C(C)C)cc1O
active: Potency [4] 48.6 µM
inactive: Potency [1] | Potency [2] | Potency [3] | outcome [5] | outcome [6] | outcome [7] | outcome [8] | outcome [9] | outcome [10] | outcome [11] | outcome [12] | outcome [13] | outcome [14] | outcome [15] | Potency [16] | Potency [17]

CC1=C2[C@H](/C=C(\C)C(=O)O)CC[C@@H](C)[C@H]2CC1
inactive: Potency [1] | Potency [3] | outcome [5] | outcome [6] | outcome [7] | outcome [8] | outcome [9] | outcome [10] | outcome [11] | outcome [12] | outcome [13] | outcome [14] | outcome [15] | Potency [17]

CC(C)(C)C1CCCCC1=O (stereo unspecified)
inactive: Potency [1] | Potency [3] | outcome [5] | outcome [6] | outcome [8] | outcome [9] | outcome [18] | outcome [10] | outcome [11] | outcome [12] | outcome [13] | outcome [14] | outcome [15] | Potency [16]

CCCCCCCCCCCCCCCCOP(=O)([O-])OCC[N+](C)(C)C
inactive: Potency [1] | Potency [19] | Potency [3] | outcome [5] | outcome [6] | outcome [8] | outcome [9] | outcome [18] | outcome [10] | outcome [11] | outcome [12] | outcome [13] | outcome [14] | outcome [15]

O=C1Nc2ccc([N+](=O)[O-])cc2C1=O
inactive: Potency [1] | Potency [19] | outcome [6] | outcome [7] | outcome [9] | outcome [18] | outcome [10] | outcome [11] | outcome [12] | outcome [13] | outcome [14] | Potency [16] | Potency [17]
active: Potency [4] 68.5 µM

Cc1c[nH]c(=S)[nH]c1=O
inactive: Potency [1] | Potency [3] | outcome [5] | outcome [6] | outcome [7] | outcome [8] | outcome [9] | outcome [18] | outcome [10] | outcome [11] | outcome [12] | outcome [13] | outcome [14] | outcome [15]

CC(C)O
inactive: Potency [1] | Potency [2] | Potency [3] | Potency [4] | outcome [5] | outcome [6] | outcome [7] | outcome [8] | outcome [9] | outcome [11] | outcome [12] | outcome [13] | outcome [14] | outcome [15]

O=C(Cl)c1cccc([N+](=O)[O-])c1
inactive: Potency [19] | Potency [3] | Potency [4] | outcome [5] | outcome [6] | outcome [7] | outcome [8] | outcome [9] | outcome [18] | outcome [10] | outcome [11] | outcome [12] | outcome [13] | outcome [14] | outcome [15] | Potency [16] | Potency [17]

C=O
inactive: Potency [19] | Potency [3] | outcome [5] | outcome [6] | outcome [7] | outcome [9] | outcome [18] | outcome [10] | outcome [11] | outcome [12] | outcome [13] | outcome [14] | outcome [15]

CCC(=O)c1ccc2c(c1)N(CCCN(C)C)c1ccccc1S2
inactive: Potency [1] | Potency [2] | Potency [3] | outcome [6] | outcome [8] | outcome [9] | outcome [18] | outcome [10] | outcome [11] | outcome [12] | outcome [13] | outcome [14] | Potency [16]

CCCCCCCCc1ccc(S(=O)(=O)O)cc1
inactive: Potency [1] | Potency [2] | Potency [3] | outcome [5] | outcome [6] | outcome [7] | outcome [8] | outcome [9] | outcome [18] | outcome [10] | outcome [11] | outcome [12] | outcome [13] | outcome [14] | outcome [15] | Potency [16] | Potency [17]

O=C(CC(=O)C(F)(F)F)c1ccccc1
inactive: Potency [1] | outcome [5] | outcome [6] | outcome [7] | outcome [9] | outcome [11] | outcome [12] | outcome [13] | outcome [14] | outcome [15]
active: Potency [4] 15.6 µM

CCOc1ccc(OCC)c(Cl)c1
inactive: Potency [1] | Potency [2] | Potency [3] | outcome [6] | outcome [7] | outcome [8] | outcome [9] | outcome [18] | outcome [10] | outcome [11] | outcome [12] | outcome [13] | outcome [14] | outcome [15] | Potency [16]

CCN(CCCc1ccccc1)CCCc1ccccc1
inactive: Potency [1] | Potency [19] | Potency [3] | fluorescence, relative to Rose Bengal [5] 0.32% [at 18.6 µM] | fluorescence, % of fluorescein control [6] -0.0397% [at 18.6 µM] | fluorescence, % of triamterene [7] 0.0775% [at 18.6 µM] | fluorescence, % of fluorescein [9] 0.159% [at 18.6 µM] | fluorescence, % of fluorescent control [18] -0.0197% [at 18.6 µM] | fluorescence, % of fluorescent control [11] 0.107% [at 18.6 µM] | fluorescence, % of Rose Bengal [12] -0.137% [at 18.6 µM] | fluorescence, % of fluorescent control [13] 0.009% [at 18.6 µM] | fluorescence, % of fluorescein control [14] 0.0299% [at 18.6 µM] | fluorescence, % of fluorescent control [15] -0.0033% [at 18.6 µM]

NC1=NCC2c3ccccc3Cc3ccccc3N12 (stereo unspecified)
inactive: Potency [2] | Potency [3] | Potency [4] | outcome [5] | outcome [6] | outcome [7] | outcome [8] | outcome [9] | outcome [18] | outcome [10] | outcome [11] | outcome [12] | outcome [13] | outcome [14] | outcome [15] | Potency [17]
